# Source: PubChem BioAssay (NCATS)
# “And” between values parts separate entries of the source, which are not always exact repeats. Identical values can stand only once. Records with an inconclusive call do not appear. Entries that show only a call come without a potency. The source made the active and inactive calls. Calls follow the shape of the dose curve; as a rule, active = well fitted curve in the direction sought with a large enough effect; inconclusive = small, poorly fitted or top-dose-only effect, or another doubt; inactive = no such curve, though single readings can be large; an effect the other way counts as inactive or inconclusive.
# Tested on: not listed separately
# Test: qHTS of pediatric cancer cell lines to identify multiple opportunities for drug repurposing: Confirmatory screen for SK-N-SH cells (AID 1347129);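 also: cells exposed to compound for 48 h before viability read; nearly all actives have a fitted effect of over 60% in size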
# Settings: SK-N-SH neuroblastoma cell viability; series mostly up to 46.1 µM
# Outline: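 Viability after 48 h compound treatment at 37C, 500-1,000 cells/well, read as ATP luminescence with CellTiter-Glo. Primary screens used 11-point (MIPE, 0.78 nM-46 µM) or 8-point (NPC, 0.59 nM-46 µM) final concentrations; follow-up screens used 11-point dilutions.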
# Potency is read from the fitted curve at half-maximal effect.
row,Structure (SMILES),Potency
1,CNC(=O)c1cc(Oc2ccc(NC(=O)Nc3ccc(Cl)c(C(F)(F)F)c3)cc2)ccn1,20.9 µM (active)
2,COc1ccc(-c2ccc3cc(C(=O)O)ccc3c2)cc1C12CC3CC(CC(C3)C1)C2,inactive
3,O=S(=O)(O)CCS,inactive
4,NC(=O)c1cccnc1,inactive
5,C[C@@H]1C[C@H]2[C@@H]3CCC4=CC(=O)C=C[C@]4(C)[C@@]3(Cl)[C@@H](O)C[C@]2(C)[C@@]1(OC(=O)c1ccco1)C(=O)CCl,14.8 µM (active)
6,COC(=O)Nc1nc2ccc(C(=O)c3ccccc3)cc2[nH]1,inactive
7,Nc1nc(N)c2nc(CNc3ccc(C(=O)NC(CCC(=O)O)C(=O)O)cc3)cnc2n1 (stereo unspecified),inactive
8,Oc1c(Cl)cc(Cl)c2cccnc12,20.9 µM (active)
9,CCOC(=O)c1ccc(C#Cc2ccc3c(c2)C(C)(C)CCS3)nc1,inactive
10,Nc1nc(N)nc(-c2cc(Cl)ccc2Cl)n1,inactive

# Target: N-terminal Xaa-Pro-Lys N-methyltransferase 1 (Homo sapiens) (UniProt Q9BV86)
# Sequence (Q9BV86 whole entry, looked up): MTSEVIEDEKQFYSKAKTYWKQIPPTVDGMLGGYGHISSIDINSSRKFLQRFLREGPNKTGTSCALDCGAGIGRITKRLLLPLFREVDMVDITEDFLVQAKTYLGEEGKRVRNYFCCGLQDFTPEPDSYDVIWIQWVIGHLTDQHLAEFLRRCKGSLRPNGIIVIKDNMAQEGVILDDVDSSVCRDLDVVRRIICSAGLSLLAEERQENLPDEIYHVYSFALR
# Test: qHTS Assay for Inhibitors of N-terminal methyltransferase 1 (NTMT1): LOPAC validation of the NTMT1 SAHH-coupled ThioGlo3 Assay (AID 1347143);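 also: SAH from peptide methylation measured as thiol fluorescence via SAHH coupling and ThioGlo3; nearly all actives have a fitted effect of over 70% in size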
# Settings: recombinant NTMT1, SAHH-coupled ThioGlo3 fluorescence; series mostly up to 114 µM
# Outline: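 Steps: dispense 125nM NTMT1; pin-transfer test compounds at several concentrations, with 1uM RCC1-6 peptide as control; incubate 1 min; start with reagent holding 100uM SAM, 10uM SAHH, 15uM ThioGlo3; read at 0 and 30 min.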
row,Structure (SMILES),Potency
1,NC(=O)c1ccc2[nH]ccc2c1,inactive
2,O=C(O)C1CCCN(CCC=C(c2ccccc2)c2ccccc2)C1 (stereo unspecified),inactive
3,CCN1CCCC1CNC(=O)c1cc(S(N)(=O)=O)ccc1OC (stereo unspecified),56.2 µM (active)
4,CCCCS(=N)(=O)CCC(N)C(=O)O (stereo unspecified),inactive
5,OCc1ccc(-c2nn(Cc3ccccc3)c3ccccc23)o1,28.2 µM (active)
6,Nc1nc(N)c2nc(CNc3ccc(C(=O)NC(CCC(=O)O)C(=O)O)cc3)cnc2n1 (stereo unspecified),56.2 µM (active)
7,NC(=O)c1cccc(N)c1,inactive
8,N[C@@H](Cc1ccc(O)c(O)c1)C(=O)O,50.1 µM (active)
9,CC1=C(C(=O)O)N2C(=O)[C@@H](NC(=O)C(N)c3ccccc3)[C@H]2SC1 (stereo partly specified),inactive

# Target: Furin (Homo sapiens) (UniProt P09958)
# Sequence (P09958 whole entry, looked up): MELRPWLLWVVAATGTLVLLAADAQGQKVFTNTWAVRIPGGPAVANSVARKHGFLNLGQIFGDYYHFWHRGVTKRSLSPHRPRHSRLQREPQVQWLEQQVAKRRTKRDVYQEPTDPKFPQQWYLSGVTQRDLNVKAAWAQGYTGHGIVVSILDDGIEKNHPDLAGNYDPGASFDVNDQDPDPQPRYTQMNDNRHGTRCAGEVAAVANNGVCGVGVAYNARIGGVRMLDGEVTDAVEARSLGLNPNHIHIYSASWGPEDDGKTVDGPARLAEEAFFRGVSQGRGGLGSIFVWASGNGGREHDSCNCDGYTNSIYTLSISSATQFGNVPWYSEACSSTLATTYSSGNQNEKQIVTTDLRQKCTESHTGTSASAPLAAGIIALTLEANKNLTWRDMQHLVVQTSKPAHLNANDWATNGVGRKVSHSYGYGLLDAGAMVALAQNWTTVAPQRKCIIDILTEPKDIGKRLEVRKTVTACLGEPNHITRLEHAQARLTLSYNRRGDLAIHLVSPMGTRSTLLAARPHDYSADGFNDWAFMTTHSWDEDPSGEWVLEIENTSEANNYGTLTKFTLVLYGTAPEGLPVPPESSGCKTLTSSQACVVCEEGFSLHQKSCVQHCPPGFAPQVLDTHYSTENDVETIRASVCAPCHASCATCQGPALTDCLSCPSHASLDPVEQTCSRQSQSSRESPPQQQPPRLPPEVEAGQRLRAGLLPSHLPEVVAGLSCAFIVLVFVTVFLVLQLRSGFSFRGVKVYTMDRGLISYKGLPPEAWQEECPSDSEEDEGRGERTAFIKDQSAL
# Test: Furin counterscreen qHTS for Zika virus inhibitors (AID 1347149); also: nearly all actives have a fitted effect of over 70% in size
# Settings: furin enzymatic counterscreen, fluorogenic substrate; series mostly up to 57.5 µM
# Outline: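 Counterscreen measures cleavage of 2 microM BOC-RVRR-AMC, below its ~15 microM Km, by 5 nM full-length human furin at pH 7.0 after a 15-min compound preincubation. Inhibition derives from the 15-min fluorescence increase at 37C.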
row,Structure (SMILES),Potency
1,CNC(=O)c1cc(Oc2ccc(NC(=O)Nc3ccc(Cl)c(C(F)(F)F)c3)cc2)ccn1,inactive
2,COc1ccc(-c2ccc3cc(C(=O)O)ccc3c2)cc1C12CC3CC(CC(C3)C1)C2,inactive
3,CCCc1nc(C)c2c(=O)[nH]c(-c3cc(S(=O)(=O)N4CCN(CC)CC4)ccc3OCC)nn12,inactive
4,O=C(O)c1cn(C2CC2)c2cc(N3CCNCC3)c(F)cc2c1=O,24.1 µM (active)
5,CCn1cc(C(=O)O)c(=O)c2cc(F)c(N3CCNCC3)cc21,17.1 µM (active)
6,CC(C)(Sc1cc(C(C)(C)C)c(O)c(C(C)(C)C)c1)Sc1cc(C(C)(C)C)c(O)c(C(C)(C)C)c1,inactive
7,O=C(O)c1ccc(-n2nc(-c3ccccc3O)nc2-c2ccccc2O)cc1,inactive
8,COC(=O)Nc1nc2ccc(C(=O)c3ccccc3)cc2[nH]1,inactive
9,COc1c(N2CCNC(C)C2)c(F)cc2c(=O)c(C(=O)O)cn(C3CC3)c12 (stereo unspecified),24.1 µM (active) and 27.1 µM (active)
10,OCc1ccc(-c2nn(Cc3ccccc3)c3ccccc23)o1,27.1 µM (active)
11,Nc1nc(N)c2nc(CNc3ccc(C(=O)NC(CCC(=O)O)C(=O)O)cc3)cnc2n1 (stereo unspecified),19.1 µM (active)
12,CNC1CCCN(c2c(F)cc3c(=O)c(C(=O)O)cn(C4CC4)c3c2OC)C1 (stereo unspecified),7.62 µM (active) and 24.1 µM (active)
